# Measurements from PubChem BioAssay (EPA / NIEHS).
# Inconclusive results are not listed. Where a structure was tested more than once in an assay, its records may differ in their call. Active and inactive are the calls of the source. How the source made its calls, unless noted: active means hit-call score of the fitted dose curve at least 0.9, where 1 is the maximum; inactive means score below 0.9.
# Legend:
# [1] = biological target: rat Peripheral-type Benzodiazepine Receptor (PBR), Tspo (gene 24230) (UniProt P16257); assay: NVS_MP_rPBR: NovaScreen (NVS) Membrane Protein Assay for rat Peripheral-type Benzodiazepine Receptor (PBR) (AID 2283335; active means hit-call score of the fitted dose curve at least 0.9, where 1 is the maximum)
# Chain of rat Peripheral-type Benzodiazepine Receptor (PBR), Tspo (gene 24230) (P16257 whole entry, looked up): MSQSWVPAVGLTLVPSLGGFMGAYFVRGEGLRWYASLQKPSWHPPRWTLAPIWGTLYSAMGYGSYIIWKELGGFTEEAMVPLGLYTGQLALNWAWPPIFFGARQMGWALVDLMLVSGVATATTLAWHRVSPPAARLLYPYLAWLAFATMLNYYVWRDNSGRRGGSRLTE
# How it was run: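 Single-concentration duplicate screening at 25 uM preceded concentration-series retesting of actives. Binding of a specific radioligand to rat kidney membrane PBR was read by filtration radiodetection after 1 h, with plate-wise positive and negative controls.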
# [2] = biological target: Estrogen receptor (Homo sapiens) (UniProt P03372); assay: NVS_NR_hER: NovaScreen (NVS) Nuclear Receptor Binding Assay for human Estrogen Receptor (ER) (AID 2283348; active means hit-call score of the fitted dose curve at least 0.9, where 1 is the maximum)
# Chain of Estrogen receptor (Homo sapiens) (P03372 whole entry, looked up): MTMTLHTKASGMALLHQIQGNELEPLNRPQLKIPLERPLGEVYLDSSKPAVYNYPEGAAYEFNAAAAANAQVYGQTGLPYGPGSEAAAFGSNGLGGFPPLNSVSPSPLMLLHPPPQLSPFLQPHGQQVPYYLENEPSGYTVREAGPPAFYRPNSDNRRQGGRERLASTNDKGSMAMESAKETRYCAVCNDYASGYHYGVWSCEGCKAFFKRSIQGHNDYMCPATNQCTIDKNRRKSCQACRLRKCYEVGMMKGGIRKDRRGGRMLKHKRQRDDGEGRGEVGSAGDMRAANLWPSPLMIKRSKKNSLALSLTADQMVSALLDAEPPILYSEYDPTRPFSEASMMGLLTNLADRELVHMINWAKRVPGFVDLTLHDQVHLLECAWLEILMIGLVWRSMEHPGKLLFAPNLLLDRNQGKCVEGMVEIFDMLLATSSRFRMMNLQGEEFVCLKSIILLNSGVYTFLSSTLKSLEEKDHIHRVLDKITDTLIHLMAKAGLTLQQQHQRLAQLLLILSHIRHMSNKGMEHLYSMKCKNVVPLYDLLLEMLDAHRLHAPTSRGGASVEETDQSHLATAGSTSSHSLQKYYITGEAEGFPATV
# How it was run: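 Cell-free MCF7-derived ER preparation, specific radioligand displaced by test compound, read by scintillation counting 18 h post-dosing. Duplicate single-point 25 uM screen, then concentration-response confirmation; DMSO baseline.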
# [3] = biological target: human Phosphoinositide 3-kinase alpha (PI3Ka), PIK3CA (gene 5290) (UniProt P42336); assay: NVS_ENZ_hPI3Ka: NovaScreen (NVS) Enzymatic Assay for human Phosphoinositide 3-kinase alpha (PI3Ka) (AID 2283196; active means hit-call score of the fitted dose curve at least 0.9, where 1 is the maximum)
# Chain of human Phosphoinositide 3-kinase alpha (PI3Ka), PIK3CA (gene 5290) (P42336 whole entry, looked up): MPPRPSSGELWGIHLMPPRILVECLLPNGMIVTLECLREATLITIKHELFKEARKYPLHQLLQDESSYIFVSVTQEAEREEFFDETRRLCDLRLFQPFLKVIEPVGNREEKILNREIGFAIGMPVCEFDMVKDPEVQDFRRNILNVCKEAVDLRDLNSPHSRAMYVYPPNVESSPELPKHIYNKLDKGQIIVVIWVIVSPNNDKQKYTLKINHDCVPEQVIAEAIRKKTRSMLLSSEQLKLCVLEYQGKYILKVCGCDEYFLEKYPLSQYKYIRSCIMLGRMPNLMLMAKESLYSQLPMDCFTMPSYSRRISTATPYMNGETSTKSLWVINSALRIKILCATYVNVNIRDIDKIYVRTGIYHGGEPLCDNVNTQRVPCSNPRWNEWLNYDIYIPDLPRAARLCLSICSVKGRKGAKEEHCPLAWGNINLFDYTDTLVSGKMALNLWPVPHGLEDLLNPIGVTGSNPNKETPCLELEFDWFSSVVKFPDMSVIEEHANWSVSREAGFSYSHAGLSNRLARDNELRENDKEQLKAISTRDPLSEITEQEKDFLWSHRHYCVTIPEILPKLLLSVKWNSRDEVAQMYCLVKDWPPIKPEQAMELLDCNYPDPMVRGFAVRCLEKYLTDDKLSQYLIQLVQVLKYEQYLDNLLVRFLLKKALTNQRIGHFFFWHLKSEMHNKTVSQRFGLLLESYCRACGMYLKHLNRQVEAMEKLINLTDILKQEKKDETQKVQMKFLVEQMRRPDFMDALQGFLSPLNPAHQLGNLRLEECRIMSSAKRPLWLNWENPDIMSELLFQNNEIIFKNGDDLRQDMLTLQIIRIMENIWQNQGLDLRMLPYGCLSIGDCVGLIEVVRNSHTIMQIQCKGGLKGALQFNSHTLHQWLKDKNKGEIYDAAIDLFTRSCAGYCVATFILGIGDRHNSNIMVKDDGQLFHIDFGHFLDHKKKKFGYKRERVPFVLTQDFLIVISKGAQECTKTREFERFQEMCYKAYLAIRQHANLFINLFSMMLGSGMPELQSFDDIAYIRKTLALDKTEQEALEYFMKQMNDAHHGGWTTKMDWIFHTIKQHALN
# How it was run: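 Chemicals were first screened at 25 uM in duplicate, then hits were run as concentration series up to 50 uM. Enzyme activity was measured by fluorescence after mobility-shift separation, with loss of signal relative to DMSO taken as activity.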
# [4] = CCTE_Shafer_MEA_acute_firing_rate_mean: CCTE's Neural Acute Assay for Mean Firing Rate, Shafer Lab (AID 2284009);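 further: analyzed for loss of signal so actives lower firing rate relative to DMSO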
# How it was run: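 Primary rat cortical neurons on 16-electrode MEA wells were exposed on DIV 13 or 15 to compound (0.03-40 uM). Spike counts per recording time, averaged over electrodes, were compared between 40-min baseline and 40-min post-exposure recordings as percent change.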
# [5] = CCTE_Shafer_MEA_acute_burst_number: CCTE's Neural Acute Assay for Single-Electrode Bursts, Shafer Lab (AID 2284013)
# How it was run: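 Primary rat cortical neurons on 16-electrode MEA wells, DIV 13 or 15, exposed to compound (0.03-40 uM; ≥3 wells); 40-min recordings at 37 C before and after treatment. Burst count expressed as percent change from baseline, DMSO as negative control.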
# [6] = CCTE_Shafer_MEA_acute_burst_duration_mean: CCTE's Neural Acute Assay for Mean Burst Duration, Shafer Lab (AID 2284014);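 further: hits are decreases in mean burst duration relative to DMSO controls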
# How it was run: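 Mean burst duration was compared between a 40 min baseline and a 40 min recording in the presence of compound (0.03-40 uM, 37 C), giving percent change per well. Cultures were rat cortical neurons at DIV 13 or 15; wells needed ≥10 active electrodes.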
# [7] = CCTE_Shafer_MEA_acute_interburst_interval_mean: CCTE's Neural Acute Assay for Mean Interburst Interval, Shafer Lab (AID 2284016);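 further: percent change of mean interburst interval versus each well's own pre-dose baseline; curves fitted for decrease in interburst interval relative to DMSO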
# How it was run: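 Rat cortical cultures, DIV 13/15; 20 min equilibration, 40 min baseline, compound 0.03-40 uM, 40 min re-recording, 37 C. Spikes detected at 8x rms noise (300-5000 Hz band-pass). Endpoint: % change in interburst interval, fitted in loss direction vs DMSO.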
# [8] = CCTE_Shafer_MEA_acute_burst_percentage_mean: CCTE's Neural Acute Assay for Percentage of Spikes in a Burst, Shafer Lab (AID 2284017);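 further: curve fitted for loss of signal so potency reflects decreased burst percentage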
# How it was run: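 Rat cortical cultures, DIV 13/15, 37 C. Spikes detected at 8x rms noise (300-5000 Hz band-pass). Burst spikes/total spikes averaged across electrodes per well; % change post- vs pre-treatment (40 min each), loss-of-signal fit vs DMSO.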
# [9] = CCTE_Shafer_MEA_acute_burst_percentage_std: CCTE's Neural Acute Assay for Standard Deviation of Burst Percentage, Shafer Lab (AID 2284018);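 further: fitted in the negative direction so actives lower burst percentage SD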
# How it was run: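 Value is percent change from baseline in the across-electrode SD of spikes-in-bursts percentage, wells with >/= 10 active electrodes. Acute 40-min exposure to 0.03-40 uM on DIV 13 or 15 rat cortical cultures, recorded at 37 C after 40-min baseline.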
# [10] = CCTE_Shafer_MEA_acute_per_network_burst_spike_number_mean: CCTE's Neural Acute Assay for Average Number of Spikes in a Network Burst, Shafer Lab (AID 2284019);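 on AC50: curve fitted for loss of signal so actives reduce spikes per network burst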
# How it was run: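 Percent change from baseline in mean spikes per network burst, spikes detected at 8x rms noise. Each compound at 0.03-40 uM in at least three wells of rat cortical cultures, recorded 40 min before and 40 min during exposure.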
# [11] = CCTE_Shafer_MEA_acute_per_network_burst_spike_number_std: CCTE's Neural Acute Assay for Standard Deviation of Number of Spikes in a Network Burst, Shafer Lab (AID 2284020);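 further: fitted for decrease in spike-number SD versus DMSO so actives lower it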
# How it was run: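 Endpoint: percent change from 40 min baseline in standard deviation of spikes per network burst, after 40 min compound exposure (0.03-40 uM, 37 C). Cortical rat neurons on MEA at DIV 13 or 15; spikes detected at 8x rms noise, 300-5000 Hz band-pass.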
# [12] = CCTE_Shafer_MEA_acute_network_burst_percentage: CCTE's Neural Acute Assay for Percentage of Network Bursts, Shafer Lab (AID 2284022);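 further: curves fitted for loss so actives lower network burst percentage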
# How it was run: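 Rat primary cortical neuron networks on 48-well MEA plates, DIV 13 or 15, treated acutely with compound (0.03-40 uM, at least three wells). Percent of spikes within network bursts compared between 40-min recordings before and during exposure at 37 C, expressed as percent change.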
# [13] = CCTE_Shafer_MEA_acute_cross_correlation_area: CCTE's Neural Acute Assay for Area of Cross Correlation, Shafer Lab (AID 2284024);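 further: curves fitted for loss of cross-correlation area so actives lower synchrony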
# How it was run: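 Rat primary cortical neurons on 48-well MEA, DIV 13 or 15; compounds 0.03-40 uM. Baseline and post-exposure 40 min recordings at 37 C; percent change in area under pooled inter-electrode cross-correlation near zero lag, relative to DMSO.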
# [14] = CCTE_Shafer_MEA_acute_cross_correlation_HWHM: CCTE's Neural Acute Assay for Cross Correlation at Half Width at Half Maximum, Shafer Lab (AID 2284026);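 further: percent change per well from pre-dose baseline in spike cross-correlogram half width; hits are a decrease in cross-correlogram half width relative to DMSO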;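 on outcome: spontaneous network firing of rat primary cortical neurons on multiwell microelectrode arrays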
# How it was run: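 Rat primary cortical neurons on 48-well MEA plates; 40-min baseline and 40-min post-exposure recordings at 37 C on DIV 13 or 15, compounds 0.03-40 uM. Spikes detected at 8x rms noise; percent change in cross-correlogram HWHM per well vs baseline.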
# [15] = CCTE_Shafer_MEA_acute_synchrony_index: CCTE's Neural Acute Assay for Synchrony, Shafer Lab (AID 2284027);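 further: network synchrony index of spontaneous spiking in primary rat cortical neurons on MEAs; fitted for loss of signal so actives lower synchrony relative to DMSO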
# How it was run: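 Rat cortical cultures, DIV 13/15; spikes detected at 8x rms noise, 300-5000 Hz band-pass. Compound 0.03-40 uM, ≥3 wells; 40-min pre- and post-exposure recordings, 37 C. Readout: % change in synchrony index; loss-of-signal fit vs DMSO.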
# [16] = CCTE_Shafer_MEA_acute_LDH: CCTE's Lactate Dehydrogenase Assay for Cytotoxicity in the Neural Acute Assay, Shafer Lab (AID 2284086; active means hit-call score of the fitted dose curve at least 0.9, where 1 is the maximum;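 further: active means LDH release rises above DMSO vehicle level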)
# How it was run: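 LDH absorbance at 490 nm in medium taken right after 40-min compound exposure; rat primary cortical neuron networks on MEA plates, days post-plating 13 or 15. Increase over DMSO baseline scored as cytotoxicity.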
# AR (gene 367) = AR (gene 367) (UniProt P10275); assay: ACEA_AR_antagonist_80hr: ACEA Biosciences xCELLigence Real-Time Cell Analysis on Androgen Receptor Antagonism for Proliferation (AID 2283787; active means hit-call score of the fitted dose curve at least 0.9, where 1 is the maximum;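 further: 22Rv1 human prostate cancer cells with growth followed by electrical impedance; hits lower the impedance growth signal relative to DMSO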)
# Chain of AR (gene 367) (P10275 whole entry, looked up): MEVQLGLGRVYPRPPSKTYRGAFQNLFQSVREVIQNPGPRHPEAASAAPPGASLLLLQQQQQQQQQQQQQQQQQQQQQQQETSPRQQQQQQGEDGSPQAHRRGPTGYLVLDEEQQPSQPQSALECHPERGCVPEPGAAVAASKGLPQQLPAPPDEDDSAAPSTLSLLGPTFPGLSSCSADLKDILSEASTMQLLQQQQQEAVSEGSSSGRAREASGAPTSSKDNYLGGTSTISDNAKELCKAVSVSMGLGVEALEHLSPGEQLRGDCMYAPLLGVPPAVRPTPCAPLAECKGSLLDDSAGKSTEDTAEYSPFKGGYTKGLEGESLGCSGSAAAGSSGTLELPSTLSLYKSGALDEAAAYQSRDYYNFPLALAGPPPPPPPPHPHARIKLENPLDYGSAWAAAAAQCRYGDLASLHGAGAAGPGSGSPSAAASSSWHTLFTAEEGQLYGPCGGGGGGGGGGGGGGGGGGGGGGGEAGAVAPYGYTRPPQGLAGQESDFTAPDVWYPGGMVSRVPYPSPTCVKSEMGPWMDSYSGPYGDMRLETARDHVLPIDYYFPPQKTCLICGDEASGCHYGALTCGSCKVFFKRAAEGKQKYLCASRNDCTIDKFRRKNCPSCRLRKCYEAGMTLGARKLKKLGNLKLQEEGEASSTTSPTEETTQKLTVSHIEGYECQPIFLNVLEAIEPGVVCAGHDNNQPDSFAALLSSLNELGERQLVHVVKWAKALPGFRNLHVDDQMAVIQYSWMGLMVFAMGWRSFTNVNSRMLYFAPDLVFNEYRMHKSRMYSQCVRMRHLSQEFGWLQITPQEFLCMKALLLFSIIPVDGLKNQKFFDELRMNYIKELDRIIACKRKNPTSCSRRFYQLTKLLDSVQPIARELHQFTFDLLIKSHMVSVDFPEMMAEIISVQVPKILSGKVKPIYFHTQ
# How it was run: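 Impedance-based real-time growth of 22Rv1 prostate cells, read 80 h after dosing. Eight concentrations, 1:4 series, top 100 uM final (0.5% DMSO), n = 2; signal decrease scored against DMSO.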
# [17] = CCTE_Deisenroth_5AR_NBTE_donor: CCTE's 5alpha-reductase NanoBRET Target Engagement Assay […], Deisenroth Lab (AID 2284319); settings: actives raise or lower the signal
# How it was run: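 SRD5A2-NanoLuc, HEK293T, 20 h expression. Chemical 10 nM - 29.9 uM, 8 conc, duplicate; 3 h preincubation + 2 h testosterone tracer. Nano-Glo substrate plus extracellular NanoLuc inhibitor; donor lum 460 nm. DMSO baseline, bidirectional fit.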
# SRD5A2 (gene 6716) = assay: CCTE_Deisenroth_5AR_NBTE_ratio: CCTE's 5alpha-reductase NanoBRET Target Engagement Assay - Ratio, Deisenroth Lab (AID 2284322); settings: actives raise or lower the signal
# How it was run: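 SRD5A2-NanoLuc HEK293T; cmpd 10 nM-29.9 uM, 3 h preinc + testosterone tracer 2 h; NanoBRET ratio 650/460; bidirectional fit vs DMSO.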
smiles,measurement,setting,value
CNC(=O)Oc1cc(C)c(SC)c(C)c1,AC50,[1],11700 nM (active)
O=C(O)c1cc[c]([Hg][Cl])cc1,outcome,[2],inactive
COC(C)(C)CCC[C@H](C)C/C=C/C(C)=C/C(=O)OC(C)C,outcome,[3],inactive
CCOP(=O)(OCC)Oc1ccc([N+](=O)[O-])cc1,outcome,[1],inactive
COc1ccc(CO)cc1,outcome,[4],inactive
same,outcome,[5],inactive
same,outcome,[6],inactive
same,outcome,[7],inactive
same,AC50,[8],3790 nM (active)
same,outcome,[9],inactive
same,AC50,[10],25400 nM (active)
same,outcome,[11],inactive
same,outcome,[12],inactive
same,outcome,[13],inactive
same,outcome,[14],inactive
same,AC50,[15],3810 nM (active)
same,outcome,[16],inactive
CC1(C)[C@H](C(=O)O[C@H](C#N)c2cccc(Oc3ccccc3)c2)[C@@H]1C=C(Br)Br,AC50,[1],15000 nM (active)
same,AC50,AR (gene 367),50000 nM (active)
same,outcome,AR (gene 367),inactive
same,AC50,[4],1620 nM (active)
same,AC50,[5],2530 nM (active)
same,AC50,[6],418 nM (active)
same,AC50,[7],2090 nM (active)
same,AC50,[8],1100 nM (active)
same,AC50,[9],2720 nM (active)
same,AC50,[10],1500 nM (active)
same,AC50,[11],642 nM (active)
same,AC50,[12],639 nM (active)
same,AC50,[13],203 nM (active)
same,AC50,[14],3100 nM (active)
same,AC50,[15],866 nM (active)
same,outcome,[16],inactive
O=c1c2ccccc2c(=O)c2c1cc(Cl)c1[nH]c3c([nH]c12)c(Cl)cc1c(=O)c2ccccc2c(=O)c13,AC50,[3],4370 nM (active)
same,outcome,[4],inactive
same,outcome,[5],inactive
same,outcome,[6],inactive
same,outcome,[7],inactive
same,AC50,[8],21000 nM (active)
same,outcome,[9],inactive
same,outcome,[10],inactive
same,outcome,[11],inactive
same,outcome,[12],inactive
same,outcome,[13],inactive
same,outcome,[14],inactive
same,outcome,[15],inactive
same,outcome,[16],inactive
Oc1ccc(C2(c3ccc(O)cc3)c3ccccc3-c3ccccc32)cc1,AC50,[2],644 nM (active)
same,AC50,[4],8.83 nM (active)
same,AC50,[5],35.9 nM (active)
same,outcome,[6],inactive
same,outcome,[7],inactive
same,AC50,[8],24800 nM (active)
same,AC50,[9],22800 nM (active)
same,outcome,[10],inactive
same,AC50,[11],23100 nM (active)
same,AC50,[12],26400 nM (active)
same,AC50,[13],25.2 nM (active)
same,AC50,[14],28100 nM (active)
same,AC50,[15],25400 nM (active)
same,outcome,[16],inactive
Oc1cc(Cl)ccc1Cl,outcome,[17],inactive
same,outcome,SRD5A2 (gene 6716),inactive
Cc1ccccc1CCl,outcome,[3],inactive
